Inconclusive results are not listed. The source made the active and inactive calls. Unless noted, calls come from the whole dose curve; as a rule, active = well fitted curve in the direction sought with a large enough effect in the repeat runs; inconclusive = weak or mixed curves; inactive = no such curve, though single readings can be large; an effect the other way counts as inactive or inconclusive.
Key:
[1] = qHTS assay to identify small molecule antagonists of the thyroid receptor (TR) signaling pathway (AID 743065); settings: GH3.TRE-Luc, T3-stimulated luciferase inhibition, 23.5 h; series mostly up to 70.3 µM; note: nearly all actives have a fitted effect of over 55% in size
In short: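 GH3.TRE-Luc rat pituitary cells carrying two TR response elements driving luciferase were plated for 4 h, given compound plus 1 nM T3 (final), and incubated 23.5 h at 37 C. ONE-Glo luminescence measured reporter inhibition; CellTiter-Fluor fluorescence tracked cytotoxicity.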

[2] = tested on: thyroid hormone receptor (rat, GH3 cells); assay: qHTS assay to identify small molecule agonists of the thyroid receptor (TR) signaling pathway (AID 743066; calls by dose curve); settings: GH3.TRE-Luc cells, TR agonist luciferase, 24 h; series mostly up to 83.9 µM
[3] = molecular target: Estrogen receptor (Homo sapiens) (UniProt P03372); assay: qHTS assay to identify small molecule antagonists of the estrogen receptor alpha (ER-alpha) signaling pathway (AID 743069; active = well fitted curve in the direction sought with a large enough effect in the signal ratio in the repeat runs, not every such curve was filed as active; the % refers to the signal ratio); settings: HEK293 ER-alpha-UAS-bla, beta-lactamase ratio, antagonist mode; series mostly up to 69.4 µM
In short: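 HEK293 cells stably carrying an ER-alpha-UAS-bla beta-lactamase reporter were pre-cultured overnight in 2% charcoal-stripped FBS medium. Test compounds in DMSO were added together with 17beta-estradiol for 18 hr at 37C. Read-out was fluorescence after 2 hr with LiveBLAzer B/G FRET substrate at room temperature.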

[4] = qHTS assay to identify small molecule antagonists of the estrogen receptor alpha (ER-alpha) signaling pathway - cell viability counter screen (AID 743074; calls by dose curve; note: nearly all actives have a fitted effect of over 45% in size); settings: ERalpha-bla HEK293 viability, CellTiter-Glo luminescence, 18 h; series mostly up to 69.4 µM
[5] = molecular target: Estrogen receptor (Homo sapiens) (UniProt P03372); assay: qHTS assay to identify small molecule agonists of the estrogen receptor alpha (ER-alpha) signaling pathway (AID 743075; calls by dose curve); settings: HEK293 ER-alpha-UAS-bla, beta-lactamase FRET ratio, 18 h; series mostly up to 70.1 µM
[6] = molecular target: Estrogen receptor (Homo sapiens) (UniProt P03372); assay: qHTS assay to identify small molecule agonists of the estrogen receptor alpha (ER-alpha) signaling pathway using the BG1 cell line (AID 743079); settings: BG1Luc4E2 cells, ERE-luciferase agonist, 22 h; series mostly up to 70.3 µM; note: nearly all actives have a fitted effect of over 20% in size; note: potency is the fitted concentration of half-maximal effect
[7] = qHTS assay to identify small molecule antagonists of the estrogen receptor alpha (ER-alpha) signaling pathway using the BG1 cell line (AID 743080; calls by dose curve;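 note: BG1 cells stimulated with 17beta-estradiol alongside compound; nearly all actives have a fitted effect of over 25% in size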); settings: BG1Luc4E2 ERE-luciferase antagonist mode, luminescence; series mostly up to 70.3 µM
In short: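 BG1Luc4E2, endogenous ER-alpha, 4xERE-luc; 5 d charcoal-stripped FBS, phenol red free; 24 h plating; cpd + 17beta-estradiol 21.5 h, 37 C/5% CO2; CellTiter-Fluor viability 30 min, then ONE-Glo luciferase 30 min RT.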

[8] = qHTS assay to identify small molecule antagonists of the estrogen receptor alpha (ER-alpha) signaling pathway using the BG1 cell line - cell viability counter screen (AID 743081); settings: BG1Luc4E2 viability, CellTiter-Fluor, 22 h; series mostly up to 70.3 µM;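 note: compound given together with 17beta-estradiol as the ER stimulus; nearly all actives have a fitted effect of over 45% in size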
Aromatase (Homo sapiens) = Aromatase (Homo sapiens) (UniProt P11511); assay: qHTS assay to identify aromatase inhibitors (AID 743083); settings: MCF-7 aro ERE, testosterone-driven ERE luciferase, 24 h; series mostly up to 70.3 µM; note: nearly all actives have a fitted effect of over 55% in size
[9] = qHTS assay to identify aromatase inhibitors - cell viability counter screen (AID 743084); settings: MCF-7 aro ERE viability, CellTiter-Fluor, 24 h; series mostly up to 70.3 µM;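 note: cells stimulated with testosterone during compound exposure; nearly all actives have a fitted effect of over 55% in size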
[10] = molecular target: Aryl hydrocarbon receptor (Homo sapiens) (UniProt P35869); assay: qHTS assay to identify small molecule that activate the aryl hydrocarbon receptor (AhR) signaling pathway (AID 743085); settings: HepG2 AhR-luc (HG2L7.5c1), luciferase, 24 h; series mostly up to 70.3 µM;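 note: HG2L7.5c1 human HepG2 liver cells with stably integrated DRE-driven firefly reporter; nearly all actives have a fitted effect of over 15% in size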
In short: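 HepG2 cells (HG2L7.5c1) stably carrying a firefly luciferase reporter driven by 20 dioxin responsive elements were exposed to compound for 24 h at 37C after a 5 h settling period; luminescence rise (ONE-Glo) indicated activation.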

[11] = qHTS assay to identify small molecule that activate the aryl hydrocarbon receptor (AhR) signaling pathway - cell viability counter screen (AID 743086); settings: HepG2-AhR-luc viability, CellTiter-Fluor, 24 h; series mostly up to 70.3 µM; note: nearly all actives have a fitted effect of over 45% in size; note: potency is the fitted concentration of half-maximal effect
In short: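 HepG2-AhR-luc (HG2L7.5c1) cells, 4000/well, were preincubated 5 h at 37C, exposed to compound in qHTS format for 24 hr at 37C, then given CellTiter-Fluor for 30 min; viability was read as fluorescence in the reporter wells.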

[12] = molecular target: Peroxisome proliferator-activated receptor gamma (Homo sapiens) (UniProt P37231); assay: qHTS assay to identify small molecule agonists of the peroxisome proliferator-activated receptor gamma (PPARg) signaling pathway (AID 743094; active = well fitted activation curve with a large enough effect in the signal ratio in the repeat runs, not every such curve was filed as active; the % refers to the signal ratio); settings: HEK293H PPARg-UAS-bla, beta-lactamase FRET ratio, 17 h; series mostly up to 57 µM
In short: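 Compounds dissolved in DMSO were added to PPARg UAS-bla HEK293H cells for 17 h at 37C, and reporter expression was quantified by fluorescence intensity after 1 h with LiveBLAzer B/G FRET substrate.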

[13] = qHTS assay to identify small molecule antagonists of the peroxisome proliferator-activated receptor gamma (PPARg) signaling pathway - cell viability counter screen (AID 743194); settings: PPARg-bla HEK293H viability, CellTiter-Glo luminescence, 17 h; Potency: co-treated with 50 nM rosiglitazone; series mostly up to 62.6 µM; note: nearly all actives have a fitted effect of over 55% in size
In short: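 PPARg-UAS-bla HEK293H cells were plated, rested 5 h at 37 C, then treated with compounds plus rosiglitazone (50 nM final) for 17 h at 37 C; viability was then read by CellTiter-Glo luminescence after 30 min at room temperature.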

[14] = qHTS assay for small molecule agonists of the antioxidant response element (ARE) signaling pathway (AID 743202; active = well fitted activation curve with a large enough effect in the signal ratio in the repeat runs, not every such curve was filed as active; the % refers to the signal ratio); settings: HepG2 ARE-bla reporter, beta-lactamase FRET, 16 h; series mostly up to 73.3 µM
In short: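 Read-out: LiveBLAzer B/G FRET substrate fluorescence after 2 h at room temperature, following 16 h compound treatment at 37 C of HepG2 cells carrying an ARE-driven beta-lactamase reporter.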

[15] = qHTS assay for small molecule agonists of the antioxidant response element (ARE) signaling pathway - cell viability counter screen (AID 743203; calls by dose curve; note: nearly all actives have a fitted effect of over 55% in size); settings: ARE-bla HepG2 viability, CellTiter-Glo luminescence, 16 h; series mostly up to 73.3 µM
In short: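 Following 16 hrs of compound treatment at 37C, HepG2 cells with an ARE-controlled beta-lactamase gene were lysed with CellTiter-Glo. Luminescence was read after 30 min at room temperature.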

[16] = qHTS assay for small molecule activators of the heat shock response signaling pathway (AID 743210; active = well fitted activation curve with a large enough effect in the signal ratio in the repeat runs, with a control signal flat, not every such curve was filed as active; the % refers to the signal ratio); settings: HeLa HSE-bla reporter, beta-lactamase ratio, 5 h; series mostly up to 62.6 µM
In short: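 HSE-bla HeLa cells (beta-lactamase reporter under heat shock response elements) were exposed to compounds for 5 h at 37 C, then loaded with LiveBLAzer B/G FRET substrate for 2.5 h at room temperature before fluorescence reading.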

[17] = molecular target: Peroxisome proliferator-activated receptor gamma (Homo sapiens) (UniProt P37231); assay: qHTS assay to identify small molecule antagonists of the peroxisome proliferator-activated receptor gamma (PPARg) signaling pathway (AID 743191; calls by dose curve; note: nearly all actives have a fitted effect of over 30% in size); settings: HEK293H PPARg-UAS-bla, beta-lactamase ratio, antagonist, 17 h; series mostly up to 62.6 µM
In short: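 GeneBLAzer PPARg UAS-bla HEK293H cells carrying a UAS-driven beta-lactamase reporter were plated at 3000 cells/well, preincubated 5 h at 37C, then given compound for 17 h at 37C; LiveBLAzer B/G FRET substrate was read after 1 h at room temperature.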

[18] = qHTS assay for small molecule activators of the heat shock response signaling pathway - cell viability counter screen (AID 743209); settings: HSE-bla HeLa viability, CellTiter-Glo luminescence, 5 h; series mostly up to 62.6 µM; note: nearly all actives have a fitted effect of over 50% in size
In short: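 Readout: CellTiter-Glo luminescence, 30 min at room temperature. System: HSE-bla HeLa cells, 1500/well, plated overnight. Treatment: compounds in DMSO, 5 h at 37 C.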

[19] = qHTS assay to identify small molecule antagonists of the thyroid receptor (TR) signaling pathway - cell viability counter screen (AID 743064); settings: GH3.TRE-Luc viability, CellTiter-Fluor, 24 h; series mostly up to 70.3 µM; note: potency is the fitted concentration of half-maximal effect; nearly all actives have a fitted effect of over 50% in size
In short: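 GH3.TRE-Luc rat pituitary cells carrying a TRE-luciferase reporter were treated with compound plus 1 nM T3 (final) for 23.5 h at 37 °C. Viability was then read in the same wells by CellTiter-Fluor fluorescence after a further 30 min.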

Measured: Potency

Chain of Estrogen receptor (Homo sapiens) (P03372 whole entry, looked up): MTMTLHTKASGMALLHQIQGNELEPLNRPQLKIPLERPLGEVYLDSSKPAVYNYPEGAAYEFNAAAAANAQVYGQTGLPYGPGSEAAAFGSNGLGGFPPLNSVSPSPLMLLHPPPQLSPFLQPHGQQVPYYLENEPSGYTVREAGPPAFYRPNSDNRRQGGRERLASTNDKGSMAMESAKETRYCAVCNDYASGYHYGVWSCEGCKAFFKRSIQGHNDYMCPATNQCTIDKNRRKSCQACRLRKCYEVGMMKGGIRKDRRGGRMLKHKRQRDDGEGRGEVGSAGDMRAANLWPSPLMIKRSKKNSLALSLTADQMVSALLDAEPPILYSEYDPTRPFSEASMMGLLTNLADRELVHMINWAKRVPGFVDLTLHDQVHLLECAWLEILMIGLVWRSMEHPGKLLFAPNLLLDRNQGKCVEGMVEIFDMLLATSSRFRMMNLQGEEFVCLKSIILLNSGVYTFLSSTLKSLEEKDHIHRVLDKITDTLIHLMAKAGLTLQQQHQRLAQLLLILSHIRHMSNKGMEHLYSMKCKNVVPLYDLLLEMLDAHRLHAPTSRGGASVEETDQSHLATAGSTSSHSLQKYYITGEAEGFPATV
Chain of Peroxisome proliferator-activated receptor gamma (Homo sapiens) (P37231 whole entry, looked up): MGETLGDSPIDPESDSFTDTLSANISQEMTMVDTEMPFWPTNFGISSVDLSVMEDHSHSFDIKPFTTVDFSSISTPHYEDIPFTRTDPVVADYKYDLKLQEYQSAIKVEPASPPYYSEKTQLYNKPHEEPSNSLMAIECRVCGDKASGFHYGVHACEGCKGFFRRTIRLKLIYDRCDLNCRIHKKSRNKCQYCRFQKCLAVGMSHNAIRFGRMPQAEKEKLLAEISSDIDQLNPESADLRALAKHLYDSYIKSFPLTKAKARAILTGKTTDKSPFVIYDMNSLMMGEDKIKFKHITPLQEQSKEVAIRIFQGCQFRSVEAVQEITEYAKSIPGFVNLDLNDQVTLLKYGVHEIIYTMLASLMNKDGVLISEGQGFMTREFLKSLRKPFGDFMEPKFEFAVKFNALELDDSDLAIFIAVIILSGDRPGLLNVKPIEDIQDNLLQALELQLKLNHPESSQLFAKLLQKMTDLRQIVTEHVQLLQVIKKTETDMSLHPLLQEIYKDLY
Chain of Aromatase (Homo sapiens) (P11511 whole entry, looked up): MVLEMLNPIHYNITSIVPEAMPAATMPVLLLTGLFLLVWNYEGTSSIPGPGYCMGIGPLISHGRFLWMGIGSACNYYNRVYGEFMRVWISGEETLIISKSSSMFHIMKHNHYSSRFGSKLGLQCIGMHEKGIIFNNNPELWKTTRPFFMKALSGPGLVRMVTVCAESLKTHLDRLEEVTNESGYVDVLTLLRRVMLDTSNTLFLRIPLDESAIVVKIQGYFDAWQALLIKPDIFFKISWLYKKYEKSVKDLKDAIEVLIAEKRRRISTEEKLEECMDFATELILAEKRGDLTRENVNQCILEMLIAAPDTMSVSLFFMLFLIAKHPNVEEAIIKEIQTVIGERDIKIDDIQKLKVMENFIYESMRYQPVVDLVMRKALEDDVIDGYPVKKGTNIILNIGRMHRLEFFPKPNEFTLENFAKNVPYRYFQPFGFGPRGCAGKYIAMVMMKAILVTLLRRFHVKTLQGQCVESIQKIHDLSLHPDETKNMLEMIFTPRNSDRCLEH
Chain of Aryl hydrocarbon receptor (Homo sapiens) (P35869 whole entry, looked up): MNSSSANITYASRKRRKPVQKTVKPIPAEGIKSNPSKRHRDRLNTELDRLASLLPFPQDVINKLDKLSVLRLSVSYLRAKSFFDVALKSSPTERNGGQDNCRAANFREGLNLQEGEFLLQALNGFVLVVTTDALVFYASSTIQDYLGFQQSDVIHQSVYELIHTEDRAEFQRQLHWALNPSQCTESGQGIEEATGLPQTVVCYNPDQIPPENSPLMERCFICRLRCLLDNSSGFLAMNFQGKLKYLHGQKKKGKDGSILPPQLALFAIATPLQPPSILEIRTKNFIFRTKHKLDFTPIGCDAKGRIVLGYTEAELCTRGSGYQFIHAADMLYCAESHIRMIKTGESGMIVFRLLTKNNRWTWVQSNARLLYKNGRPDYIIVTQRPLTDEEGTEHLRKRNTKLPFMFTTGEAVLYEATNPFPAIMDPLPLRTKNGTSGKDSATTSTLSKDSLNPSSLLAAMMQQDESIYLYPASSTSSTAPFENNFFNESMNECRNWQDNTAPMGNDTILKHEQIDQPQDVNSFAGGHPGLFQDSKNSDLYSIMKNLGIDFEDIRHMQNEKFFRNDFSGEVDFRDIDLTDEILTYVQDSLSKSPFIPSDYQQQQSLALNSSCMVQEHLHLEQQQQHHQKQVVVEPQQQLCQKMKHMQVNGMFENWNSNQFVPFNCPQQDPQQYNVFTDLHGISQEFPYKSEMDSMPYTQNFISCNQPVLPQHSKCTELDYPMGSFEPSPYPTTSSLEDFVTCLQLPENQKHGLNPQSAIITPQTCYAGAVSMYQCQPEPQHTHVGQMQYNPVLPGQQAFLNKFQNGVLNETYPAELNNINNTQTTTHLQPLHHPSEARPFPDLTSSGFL

CCOC(=O)NC(O)C(Cl)(Cl)Cl (stereo not given)
inactive: [1] | [2] | [3] | [4] | [5] | [6] | [7] | [8] | Aromatase (Homo sapiens) | [9] | [10] | [11] | [12] | [13] | [14] | [15] | [16]

Cc1nc(N(C)C)nc(OC(=O)N(C)C)c1C
inactive: [1] | [2] | [3] | [4] | [5] | [6] | [7] | [8] | Aromatase (Homo sapiens) | [9] | [10] | [11] | [12] | [17] | [13] | [15] | [18] | [16]

O=C(N/N=C/c1ccc([N+](=O)[O-])o1)c1cc([N+](=O)[O-])cc([N+](=O)[O-])c1O
inactive: [1] | [2] | [4] | Aromatase (Homo sapiens) | [12] | [13] | [15] | [18] | [16]
active: [11] 29.8 µM

CC(Cl)C(=O)O (stereo not given)
inactive: [1] | [2] | [4] | [8] | Aromatase (Homo sapiens) | [9] | [10] | [11] | [12] | [13] | [14] | [15] | [18] | [16]

C[C@H](N)[C@H](O)c1ccc(O)c(O)c1
active: [19] 26.6 µM
inactive: [3] | [4] | [5] | [6] | [7] | Aromatase (Homo sapiens) | [9] | [10] | [11] | [12] | [13] | [15] | [18] | [16]

CCOC(C(=O)OCCN(C)C)(c1ccccc1)c1ccccc1
inactive: [17] | [13] | [14] | [15] | [18] | [16]

COc1cc(CC#N)cc(OC)c1OC
inactive: [13] | [14] | [15] | [18] | [16]

CC(Cc1ccccc1)NCc1ccccc1Cl (stereo not given)
active: [6] 26.6 µM
inactive: [1] | [2] | [3] | [4] | [5] | [8] | Aromatase (Homo sapiens) | [9] | [11] | [12] | [13] | [15] | [18] | [16]

Reference: PubChem BioAssay (Tox21)
